Experimental data taken from article PMC7826789 (International Journal of Molecular Sciences, 2021).

What was measured:
Conditions in all cases: Compound Concentration (nM):1000
[1] = system: ABL1(Q252H)-phosphorylated
[2] = system: ABL1(T315I)-nonphosphorylated
[3] = system: ABL1(T315I)-phosphorylated
[4] = system: ABL1(Y253F)-phosphorylated
ABL1-nonphosphorylated = system: ABL1-nonphosphorylated
ABL1-phosphorylated = system: ABL1-phosphorylated
ABL2 = system: ABL2
ACVR1B = system: ACVR1B
ACVR1 = system: ACVR1
ACVR2A = system: ACVR2A
ACVR2B = system: ACVR2B
ACVRL1 = system: ACVRL1
ADCK3 = system: T1, ADCK3
T1 construct: gene CABC1

ADCK4 = system: ADCK4
AKT1 = system: AKT1
AKT2 = system: AKT2
AKT3 = system: AKT3
ALK(C1156Y) = system: ALK(C1156Y)
ALK(L1196M) = system: ALK(L1196M)
ALK = system: ALK
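Note: KINOMEscan scanMAX binding as percent activity remaining versus control; lower means stronger binding.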

Row | Structure (SMILES) | Percent Control [1] [%] | Percent Control [2] [%] | Percent Control [3] [%] | Percent Control [4] [%] | Percent Control (ABL1-nonphosphorylated) [%] | Percent Control (ABL1-phosphorylated) [%] | Percent Control (ABL2) [%] | Percent Control (ACVR1B) [%] | Percent Control (ACVR1) [%] | Percent Control (ACVR2A) [%] | Percent Control (ACVR2B) [%] | Percent Control (ACVRL1) [%] | Percent Control (ADCK3) [%] | Percent Control (ADCK4) [%] | Percent Control (AKT1) [%] | Percent Control (AKT2) [%] | Percent Control (AKT3) [%] | Percent Control (ALK(C1156Y)) [%] | Percent Control (ALK(L1196M)) [%] | Percent Control (ALK) [%]
1 | CN(C)CCNC(=O)Nc1ccc(N(C)c2ccnc(Nc3ccc(CS(C)(=O)=O)cc3)n2)cc1.Cl [GW830900A] | 58 | 78 | 86 | 65 | 59 | 71 | 75 | 100 | 79 | 79 | 88 | 100 | 100 | 79 | 100 | 100 | 100 | 70 | 85 | 71
2 | Cl.O=C(O[C@H]1CN[C@H](C#Cc2cc3ncnc(Nc4ccc5c(cnn5Cc5ccccc5)c4)c3s2)C1)N1CCOCC1 [GSK200398A] | 80 | 100 | 100 | 78 | 84 | 76 | 100 | 100 | 100 | 100 | 100 | 82 | 100 | 100 | 92 | 100 | 100 | 94 | 88 | 100
3 | CC1=C(C(=O)Nc2ccc3[nH]ncc3c2)C(c2ccc3ccccc3c2)CC(=O)N1 (stereo not shown) [GSK270822A] | 84 | 48 | 76 | 79 | 54 | 80 | 100 | 97 | 93 | 100 | 86 | 100 | 100 | 100 | 17 | 100 | 100 | 72 | 77 | 68
4 | NS(=O)(=O)c1ccc(N/N=C2\C(=O)Nc3ccc(C(=O)NCc4ccncc4)cc32)cc1 [GW300657X] | 72 | 97 | 98 | 82 | 79 | 77 | 100 | 100 | 100 | 100 | 100 | 100 | 87 | 100 | 82 | 100 | 100 | 83 | 82 | 77
5 | COc1ccccc1-c1cc(/C=C2\C(=O)Nc3ncc(Br)cc32)cc(Br)c1O [GW442130X] | 86 | 87 | 100 | 88 | 84 | 77 | 100 | 95 | 100 | 100 | 100 | 95 | 100 | 100 | 93 | 100 | 100 | 100 | 100 | 100
6 | NS(=O)(=O)c1ccc(N/N=C2\C(=O)Nc3ccc(-c4cnco4)cc32)cc1 [GW276655] | 70 | 67 | 70 | 69 | 84 | 74 | 98 | 100 | 66 | 90 | 100 | 100 | 100 | 100 | 84 | 65 | 100 | 97 | 100 | 83
7 | CCS(=O)(=O)c1ccc(OC)c(Nc2ncc(-c3cccc(F)c3)o2)c1 [GW621970X] | 4.9 | 100 | 91 | 7.1 | 20 | 9.9 | 33 | 100 | 18 | 100 | 100 | 49 | 100 | 100 | 100 | 100 | 100 | 88 | 97 | 73
8 | CCc1ccc(Oc2nccc(-c3c(-c4ccc(F)cc4)ncn3C3CCNCC3)n2)cc1 [SB-242719] | 79 | 93 | 100 | 71 | 74 | 62 | 100 | 83 | 78 | 100 | 100 | 97 | 100 | 100 | 88 | 100 | 100 | 100 | 98 | 96
9 | O=C(Nc1n[nH]c2nc(-c3ccc(O)cc3)c(Br)cc12)C1CC1 [SB-725317] | 37 | 16 | 12 | 48 | 22 | 31 | 100 | 100 | 72 | 75 | 79 | 65 | 100 | 100 | 100 | 100 | 85 | 54 | 87 | 75
10 | COC(=O)Nc1nc2ccc(Oc3ccc(NC(=O)Nc4cc(C(F)(F)F)ccc4F)cc3)cc2s1.Cl [GW693917A] | 32 | 5.1 | 6.7 | 15 | 3.1 | 13 | 2.6 | 100 | 89 | 100 | 100 | 65 | 100 | 75 | 84 | 100 | 100 | 89 | 87 | 100
11 | COc1cc(C=NNc2ncnc3c2cnn3-c2ccccc2)ccc1O [GW513184X] | 13 | 37 | 35 | 26 | 31 | 23 | 55 | 53 | 22 | 68 | 82 | 67 | 95 | 0 | 100 | 100 | 100 | 100 | 100 | 100
12 | COc1cc(N2CCN(C(C)C)CC2)ccc1Nc1nc(Nc2ccc(F)cc2C(=O)NC[C@@H](O)CO)c2cc[nH]c2n1 [GSK1392956A] | 100 | 100 | 100 | 100 | 100 | 100 | 100 | 100 | 100 | 100 | 100 | 86 | 94 | 100 | 83 | 100 | 100 | 0.1 | 1.1 | 0.2
13 | NS(=O)(=O)c1ccc(N/N=C2\C(=O)Nc3ccc(C(=O)NCCc4c[nH]cn4)cc32)cc1 [GW300660X] | 100 | 100 | 86 | 100 | 100 | 91 | 100 | 100 | 100 | 100 | 100 | 100 | 100 | 100 | 100 | 100 | 100 | 92 | 91 | 100
14 | C[C@@H](Oc1cc(-n2cnc3ccc(OC4CCN(C)CC4)cc32)sc1C(N)=O)c1ccccc1Cl [GSK579289A] | 67 | 61 | 75 | 60 | 60 | 48 | 83 | 81 | 85 | 57 | 60 | 100 | 97 | 20 | 100 | 100 | 100 | 82 | 81 | 87
15 | COc1cc(/C=N/Nc2ncnc3[nH]ncc23)ccc1O [GW578748X] | 1.6 | 79 | 24 | 1.1 | 3.1 | 1.2 | 68 | 100 | 83 | 50 | 40 | 67 | 100 | 100 | 100 | 100 | 100 | 82 | 75 | 98
16 | CC1=C(C(=O)Nc2ccc3[nH]ncc3c2)C(c2ccc(Cl)c(Cl)c2)CC(=O)N1 (stereo not shown) [GSK299115A] | 100 | 83 | 90 | 97 | 74 | 94 | 83 | 100 | 95 | 80 | 69 | 100 | 99 | 92 | 100 | 100 | 100 | 100 | 100 | 77
17 | CCS(=O)(=O)c1ccc(OC)c(Nc2ncc(-c3cccc(OC)c3)o2)c1 [GW580509X] | 3.2 | 100 | 97 | 8 | 16 | 9.4 | 26 | 100 | 27 | 100 | 100 | 50 | 100 | 100 | 100 | 100 | 100 | 87 | 100 | 100
18 | O=C1Nc2ccc(C(=O)c3ccco3)cc2C1=Cc1cc(Cl)c(O)c(Cl)c1 [GW406108X] | 88 | 96 | 78 | 83 | 87 | 76 | 100 | 100 | 89 | 92 | 86 | 100 | 90 | 99 | 100 | 100 | 100 | 76 | 86 | 89
19 | COc1cc(C)c(N(C)C(=O)CN(C)C)cc1Nc1nc(Nc2cccc(F)c2C(N)=O)c2cc[nH]c2n1 [GSK2219385] | 95 | 65 | 100 | 100 | 69 | 87 | 100 | 100 | 96 | 100 | 100 | 100 | 80 | 100 | 98 | 85 | 100 | 4.5 | 13 | 1.7
20 | Cc1cc(O)cc(C)c1/C=C/c1cncc(C(N)=O)c1 [GW435821X] | 13 | 100 | 85 | 8.8 | 25 | 14 | 47 | 89 | 7.3 | 14 | 7.1 | 2.6 | 100 | 100 | 96 | 100 | 100 | 96 | 88 | 100
